# From PubChem BioAssay
# Records with an inconclusive call do not appear. Active and inactive are the calls of the source. Rule as the data show it, unless noted: active = inhibition above about 30%; inactive = the rest.
# Assays:
# [1] = Her2 expression decrease, cell viability multiplex – SKBR3 breast tumor cells, AlphaScreen, ATP viability, primary screen (AID 461;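 active = Her2 level under about 52% in both replicate screens, with viability over 70% of control, limit read from the data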;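 as to Her2 level: lower value means less Her2 protein in the cells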;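 as to viability: percent of carrier control wells set as 100% viability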); conditions: SKBR3 Her2 protein level, 18-24 h, measured here: SKBR3 viability, ATP luminescence, at 10 µM
# [2] = target: Receptor tyrosine-protein kinase erbB-2 (Homo sapiens) (UniProt P04626); experiment: as above; conditions: 18-24 h, at 10 µM, stronger effect = lower value
# Receptor tyrosine-protein kinase erbB-2 (Homo sapiens), sequence (P04626 whole entry, looked up): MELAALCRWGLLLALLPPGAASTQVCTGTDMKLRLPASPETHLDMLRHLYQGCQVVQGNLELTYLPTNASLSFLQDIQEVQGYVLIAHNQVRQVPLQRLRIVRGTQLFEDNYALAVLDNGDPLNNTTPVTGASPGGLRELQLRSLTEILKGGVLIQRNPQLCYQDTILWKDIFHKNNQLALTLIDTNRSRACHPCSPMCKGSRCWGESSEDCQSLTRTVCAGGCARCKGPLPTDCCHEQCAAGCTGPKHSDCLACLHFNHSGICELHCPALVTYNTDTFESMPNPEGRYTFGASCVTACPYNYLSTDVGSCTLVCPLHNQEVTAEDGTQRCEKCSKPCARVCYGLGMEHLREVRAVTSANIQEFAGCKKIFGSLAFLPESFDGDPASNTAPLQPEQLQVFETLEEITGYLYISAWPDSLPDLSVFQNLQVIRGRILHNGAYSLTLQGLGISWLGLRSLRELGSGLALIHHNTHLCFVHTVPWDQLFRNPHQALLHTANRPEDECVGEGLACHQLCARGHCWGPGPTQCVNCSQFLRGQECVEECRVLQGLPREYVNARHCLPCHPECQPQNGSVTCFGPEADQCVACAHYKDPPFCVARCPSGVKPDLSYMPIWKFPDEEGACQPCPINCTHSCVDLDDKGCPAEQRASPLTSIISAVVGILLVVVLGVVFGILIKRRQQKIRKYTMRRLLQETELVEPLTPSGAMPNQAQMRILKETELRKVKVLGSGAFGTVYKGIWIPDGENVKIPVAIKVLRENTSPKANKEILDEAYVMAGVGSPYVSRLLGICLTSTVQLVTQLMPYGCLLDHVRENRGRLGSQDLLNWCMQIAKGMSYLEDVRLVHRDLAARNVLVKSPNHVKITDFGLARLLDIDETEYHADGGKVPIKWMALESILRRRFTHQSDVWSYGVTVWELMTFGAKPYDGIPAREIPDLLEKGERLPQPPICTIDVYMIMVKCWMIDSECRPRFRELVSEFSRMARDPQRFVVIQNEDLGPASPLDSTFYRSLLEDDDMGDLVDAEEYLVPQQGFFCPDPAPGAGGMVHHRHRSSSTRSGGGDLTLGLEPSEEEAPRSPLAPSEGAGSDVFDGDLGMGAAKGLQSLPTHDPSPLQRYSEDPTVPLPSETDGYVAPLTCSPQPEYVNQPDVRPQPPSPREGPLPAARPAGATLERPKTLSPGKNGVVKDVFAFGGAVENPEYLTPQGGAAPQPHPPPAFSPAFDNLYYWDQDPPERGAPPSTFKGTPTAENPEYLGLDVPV
# [3] = reduced viability of SK-BR-3 breast cancer cells – cell-based, 24 h, human, pilot screen (AID 572;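 active = viability at or below 10% of carrier control in both of two separate runs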;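 also: compound exposure lasted between 18 and 24 h rather than exactly 24 h; 100% = carrier-treated control wells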); conditions: SK-BR-3 viability, CellTiter-Glo luminescence, at 10 µM, stronger effect = lower value
# [4] = HUVEC growth inhibition – cell-based, human, primary screen (AID 575;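 active = viability at or below 30% in both replicate assays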;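 also: 100% = median of untreated cell wells with 0.1% DMSO on each plate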); conditions: HUVEC proliferation, CellTiter-Glo luminescence, 72 h; at 10 µM; stronger effect = lower value
# [5] = H69AR cell proliferation blockers – human, duplicate replicates, primary screen (AID 580;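 active = viability at or under a set limit in both replicates, limit being median viability minus 3 SD, cut at about 48% in these data, passing the limit was not always enough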;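 also: 100% = mean luminescence of untreated wells and 0% = no signal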); conditions: H69AR lung tumor cells viability, ATP luminescence, 72 h; at 10 µM; stronger effect = lower value
# [6] = MRP1 drug-resistance reversers in H69AR cells – cell-based, doxorubicin co-treatment, pilot screen (AID 601;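 active = viability loss from added drug above about 55%, and viability with drug at most 40%, in both replicates, limit read from the data, passing the limit was not always enough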); conditions: CellTiter-Glo, 72 h, at 10 µM; for differential viability (reversal): stronger effect = higher value
# [7] = yeast transport mutant growth inhibition pilot in 384-well plates, post-Golgi transport modulator project (AID 636; in the data active = inhibition above about 31%); conditions: absorbance 615 nm, about 18 h, stronger effect = higher value
# [8] = growth suppression of yeast trafficking mutant, preliminary HTS, modulators of trafficking downstream of Golgi apparatus project, 1536-format plate, OD 615 nm (AID 637); conditions: yeast transport mutant growth, absorbance 615 nm, 18 h; stronger effect = higher value
# [9] = S. cerevisiae growth inhibition in permissive medium (OD615), pilot counter-assay for S. cerevisiae lifespan shortening project, permissive growth control (AID 705;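 active = growth inhibition above 25% in both replicates, a cutoff set 3 SD above the mean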); conditions: OD615, 24 h, at 10 µM, stronger effect = higher value
# [10] = S. cerevisiae growth inhibition in restrictive medium, OD615, pilot screen, restrictive growth control, yeast lifespan reduction project (AID 706;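 active = growth inhibition above a set limit, 3 SD over mean compound inhibition, in both replicates, cut at about 43% in these data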;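 also: modified DeaD lifespan yeast strain shifted to restrictive glucose medium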); conditions: OD615, 48 h, at 10 µM, stronger effect = higher value
# [11] = doxorubicin toxicity protection in MRP-1 cells – H69AR cells, CellTiter-Glo, duplicate, MRP-1 activator project, pilot screen (AID 807;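 active = viability increase at or above a cutoff of the median across tested compounds plus 3 SD, cut at about 8.5% in these data, passing the limit was not always enough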;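 also: compound pretreatment 18-22 h then 72 h combined with doxorubicin; 0% = doxorubicin alone and 100% = vehicle without doxorubicin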); conditions: H69AR viability with doxorubicin, CellTiter-Glo luminescence; at 10 µM; stronger effect = higher value
# [12] = viability of HCT116 without oncogenic beta-catenin – human colon tumor cells, pilot screen (AID 823;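 active = cell viability at or below a set limit in both duplicate runs, the limit being the all-compound median minus 4 SD, cut at about 23% in these data, passing the limit was not always enough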;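 also: 0% = wells killed by 20 µM Hyamine and 100% = untreated DMSO cell wells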); conditions: HCT116 beta-catenin knockout viability, CellTiter-Glo, 60 h; at 10 µM; stronger effect = lower value
# [13] = viability of PTEN-null HCT116 cells – cell-based, HCT116 clonal line, CellTiter-Glo, pilot screen (AID 824;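 active = viability at or below 27.92% in each of two runs, the all-compound median minus 4 SD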;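 also: 0% = 20 µM Hyamine control and 100% = vehicle cell control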); conditions: HCT116 PTEN-deleted viability, 60 h, at 10 µM, stronger effect = lower value
# [14] = RAM pathway blockade in budding yeast – dse1pr::URA3 reporter, 5-FOA selection, pilot screen (AID 869;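 active = inhibition over a set limit, the all-compound mean plus 3 SD, in both replicate runs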;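 also: 0% = DMSO wells with no growth and 100% = 10 µM 1-NA-PP1 with full growth; RAM network block rescues cells from 5-FOA so hits raise OD615 growth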); conditions: S. cerevisiae dse1pr::URA3 5-FOA growth, OD615, 2 d; at 10 µM; stronger effect = higher value; strain carries analog-sensitive mutant Cbk1 kinase
# [15] = RAM signaling pathway blockade in yeast – S. cerevisiae, Pdr1DBD-CYC8 efflux-inhibited sensitized strain, primary screen (AID 1298;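 active = RAM network inhibition above 8.4% in each of two replicates, 3 SD over the compound average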;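 also: 0% = DMSO untreated cells without growth and 100% = 10 µM 1-NA-PP1 full growth; higher means more yeast growth rescued from 5-FOA killing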); conditions: S. cerevisiae cbk1-as DSE1-URA3 strain, 5-FOA growth OD615, 2 d; at 50 µM; stronger effect = higher value
# [16] = H69AR cells + 2 uM doxorubicin, measured here: viability with 2 uM doxorubicin, stronger effect = lower value
# [17] = H69AR cells, compound alone cytotoxicity
SMILES,viability [1],Her2 level [2],viability [3],viability [4],viability [5],differential viability (reversal) ([6]; H69AR cells + 2 uM doxorubicin),"viability [6, 16]","viability [6, 17]",inhibition [7],inhibition [8],growth inhibition [9],growth inhibition [10],viability increase [11],viability [12],viability [13],inhibition [14],RAM network inhibition [15]
Cc1ccccc1-n1c(Cn2c(=O)sc3ccccc32)nnc1SCC(=O)N1CCCC1,109%,90.5% (inactive),109% (inactive),98% (inactive),93.7% (inactive),12.6% (inactive),81.1%,93.7%,-4% (inactive),6.89% (inactive),-2.21% (inactive),6.39% (inactive),-0.45% (inactive),98.6% (inactive),104% (inactive),-0.765% (inactive),8.27% (inactive)
CCOC(=O)C1CCN(Cc2ccc(F)c(Br)c2)CC1,122%,118% (inactive),122% (inactive),106% (inactive),85.5% (inactive),-7.29% (inactive),92.8%,85.5%,-1.17% (inactive),9.5% (inactive),-3.72% (inactive),-1.05% (inactive),-2.69% (inactive),90.4% (inactive),91.9% (inactive),2.35% (inactive),-0.36% (inactive)
Clc1ccc(SCCCCn2ccnc2)cc1,90.5%,113% (inactive),90.5% (inactive),102% (inactive),99.2% (inactive),10.9% (inactive),88.3%,99.2%,1.22% (inactive),-1% (inactive),1.02% (inactive),-14.2% (inactive),0.79% (inactive),64.8% (inactive),65.7% (inactive),0.96% (inactive),-0.38% (inactive)
COC(=O)c1ccc(-n2nnnc2SCc2nn[nH]n2)cc1,77%,135% (inactive),77% (inactive),107% (inactive),114% (inactive),21.8% (inactive),91.7%,114%,3.21% (inactive),-5.5% (inactive),-0.675% (inactive),25.4% (inactive),0.27% (inactive),106% (inactive),100% (inactive),0.965% (inactive),-1.09% (inactive)
Cc1ccc(C)c(S(=O)(=O)n2cnc3ccccc32)c1,96.5%,87.5% (inactive),96.5% (inactive),109% (inactive),99% (inactive),7.94% (inactive),91.1%,99%,-0.13% (inactive),30.2% (active),-18% (inactive),-20.2% (inactive),0.98% (inactive),95.2% (inactive),97.6% (inactive),2.08% (inactive),2.15% (inactive)
O=c1c2ccccc2nc(SCc2nc(-c3ccccc3)no2)n1-c1ccc(F)cc1,90.5%,98% (inactive),90.5% (inactive),79.7% (inactive),89.7% (inactive),-5.78% (inactive),95.5%,89.7%,-5.73% (inactive),2.17% (inactive),2.33% (inactive),-3.72% (inactive),-1.52% (inactive),72.2% (inactive),68.6% (inactive),1.77% (inactive),8.86% (inactive)
Cn1c(NC(=O)c2ccccc2NC(=O)C(C)(C)C)nc2ccccc21,95%,116% (inactive),95% (inactive),62.8% (inactive),60.6% (inactive),-16.9% (inactive),77.5%,60.6%,-1.73% (inactive),2.33% (inactive),3.42% (inactive),8.1% (inactive),-2.36% (inactive),47.1% (inactive),55.1% (inactive),-0.01% (inactive),1.74% (inactive)
CCSc1nc2c(c(=O)[nH]1)C(c1cccnc1)C(C(=O)OC(C)C)=C(C)N2 (stereo not drawn),95.5%,83.5% (inactive),95.5% (inactive),90.9% (inactive),97.4% (inactive),15.6% (inactive),81.8%,97.4%,-4.19% (inactive),-0.33% (inactive),-18.5% (inactive),-8.67% (inactive),-3.07% (inactive),92.3% (inactive),92.5% (inactive),0.98% (inactive),0.72% (inactive)
COc1ccc(S(=O)(=O)Cc2ccc(C(=O)NCCc3ccc(S(N)(=O)=O)cc3)o2)cc1,94.5%,114% (inactive),94.5% (inactive),91.6% (inactive),91.7% (inactive),12.1% (inactive),79.6%,91.7%,-4.13% (inactive),-2.67% (inactive),-0.09% (inactive),-4.47% (inactive),0.71% (inactive),102% (inactive),99.1% (inactive),0.71% (inactive),0.1% (inactive)
Cc1ccnc(SCCn2c(N3CCN(Cc4ccccc4)CC3)nc3c2c(=O)[nH]c(=O)n3C)n1,85%,93.5% (inactive),85% (inactive),91.7% (inactive),87.5% (inactive),-0.99% (inactive),88.4%,87.5%,-3.6% (inactive),-4.59% (inactive),3.26% (inactive),0.065% (inactive),-1.27% (inactive),95.7% (inactive),99.3% (inactive),0.145% (inactive),2.81% (inactive)
Cc1ccc(C(C)C)c(OCCCN2CC(C)OC(C)C2)c1 (stereo not drawn),98.5%,85% (inactive),98.5% (inactive),101% (inactive),89.4% (inactive),-9.6% (inactive),99%,89.4%,75.4% (active),27.7% (inactive),-7.86% (inactive),-13.4% (inactive),-2.59% (inactive),78.5% (inactive),89.3% (inactive),0.705% (inactive),1.47% (inactive)
CN(C)CCNc1oc(-c2ccccc2F)nc1C#N,93%,94% (inactive),93% (inactive),87.4% (inactive),105% (inactive),14.7% (inactive),90.3%,105%,-4.27% (inactive),3.77% (inactive),-13.7% (inactive),-6.7% (inactive),1.17% (inactive),107% (inactive),107% (inactive),1.36% (inactive),1.9% (inactive)
COc1ccc(S(=O)(=O)N2Cc3ccccc3CC2C(=O)Nc2ccc(O)cc2)cc1OC (stereo not drawn),91%,106% (inactive),91% (inactive),76.3% (inactive),77.4% (inactive),1.23% (inactive),76.2%,77.4%,-4.27% (inactive),-0.83% (inactive),-18.6% (inactive),-18.4% (inactive),-4.42% (inactive),96.6% (inactive),87.5% (inactive),1.39% (inactive),11.6% (inactive)
Cc1noc(C)c1S(=O)(=O)N1CCN(Cc2ccc3c(c2)OCO3)CC1,82.5%,105% (inactive),82.5% (inactive),96.7% (inactive),95.4% (inactive),9.66% (inactive),85.7%,95.4%,-0.93% (inactive),0% (inactive),-5.76% (inactive),7.12% (inactive),-0.42% (inactive),95.3% (inactive),98% (inactive),0.725% (inactive),8.84% (inactive)
COc1ccc(OC)c(NC(=O)c2cn(C)c(=O)c3cc(OC)c(OC)cc23)c1,104%,104% (inactive),104% (inactive),97.2% (inactive),93.8% (inactive),5.68% (inactive),88.1%,93.8%,-0.41% (inactive),28.7% (inactive),-17.3% (inactive),-19.3% (inactive),-4.55% (inactive),99.6% (inactive),96.7% (inactive),0.435% (inactive),3.89% (inactive)
COc1ccc(N(CC(=O)O)S(=O)(=O)c2ccc(OC)c(OC)c2)cc1,112%,102% (inactive),112% (inactive),108% (inactive),90.3% (inactive),-3.8% (inactive),94.1%,90.3%,-3.38% (inactive),1.31% (inactive),-15.1% (inactive),-11.2% (inactive),-1.32% (inactive),105% (inactive),99.1% (inactive),-0.04% (inactive),0.87% (inactive)
CCN(CC)c1ccc(NC(=O)c2nc3nc(C)cc(C(F)F)n3n2)cc1,122%,102% (inactive),122% (inactive),81.6% (inactive),84.4% (inactive),6.97% (inactive),77.4%,84.4%,-3.6% (inactive),6.72% (inactive),-8.26% (inactive),-10.5% (inactive),0.23% (inactive),95.2% (inactive),88% (inactive),0.83% (inactive),1.16% (inactive)
Oc1ccc(Cl)cc1-c1cc(-c2ccccc2)n[nH]1,55.5%,61% (inactive),55.5% (inactive),7.56% (active),6.37% (active),-7.55% (inactive),13.9%,6.37%,-0.53% (inactive),100% (active),-1.5% (inactive),-6.9% (inactive),-7.82% (inactive),16% (active),23.1% (active),1.59% (inactive),8.32% (inactive)
CCN(CC)C(=O)C1CCCc2c1[nH]c1ccc(Cl)cc21 (stereo not drawn),102%,91% (inactive),102% (inactive),67.1% (inactive),76.6% (inactive),5.98% (inactive),70.6%,76.6%,8.13% (inactive),44% (active),-16% (inactive),-4.67% (inactive),-4.93% (inactive),66.5% (inactive),60.8% (inactive),0.455% (inactive),1.57% (inactive)
